According to the supplement of paper PMC9694430:
Structures can show the parent of a compound that is named as a salt.

How the values were obtained:
Assay in all cases: thermal shift delta Tm vs DMSO control; higher = stronger stabilization (binding)
Conditions in all cases: 12.5 µM; protein concentration 2 µM
[1] = system: LOC_OS02G45750-cb003
Procedure, shortened: (§1)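 Compounds dissolved in DMSO were added to purified rice kinase domain constructs, which had been expressed in E. coli, for differential scanning fluorimetry. Each well held 19.5 μl of 2 μM kinase in 100 mM potassium phosphate pH 7.5, 150 mM NaCl, 10% glycerol and 5 × SYPRO Orange. Fluorescence was followed from 25°C to 95°C at a rate of 0.05°C/s. Shifts in Boltzmann-fitted melting temperature are triplicate means relative to DMSO-only protein.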

[2] = system: LOC_OS02G54510-cb004
Procedure, shortened: as §1

[3] = system: LOC_OS03G04050-cb001
Procedure, shortened: as §1

[4] = system: LOC_OS03G12390-cb001
Procedure, shortened: as §1

[5] = system: LOC_OS03G27990-cb004
Procedure, shortened: as §1

[6] = system: LOC_OS03G50450-cb001
Procedure, shortened: as §1

[7] = system: LOC_OS03G50810-cb003
Procedure, shortened: as §1

[8] = system: LOC_OS04G35114-cb001
Procedure, shortened: as §1

[9] = system: T1, LOC_OS04G38480-cb003
T1 sequence (whole entry): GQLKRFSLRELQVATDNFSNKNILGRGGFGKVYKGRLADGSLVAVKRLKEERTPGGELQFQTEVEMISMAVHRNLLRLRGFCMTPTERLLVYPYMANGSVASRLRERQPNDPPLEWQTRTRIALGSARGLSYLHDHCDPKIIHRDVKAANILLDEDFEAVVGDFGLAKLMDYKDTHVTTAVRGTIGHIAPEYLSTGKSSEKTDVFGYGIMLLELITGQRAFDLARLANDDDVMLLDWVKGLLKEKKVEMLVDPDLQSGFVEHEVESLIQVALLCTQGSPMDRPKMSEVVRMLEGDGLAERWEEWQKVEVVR
Procedure, shortened: as §1

[10] = system: T2, LOC_OS04G41100-cb001
T2 sequence (whole entry): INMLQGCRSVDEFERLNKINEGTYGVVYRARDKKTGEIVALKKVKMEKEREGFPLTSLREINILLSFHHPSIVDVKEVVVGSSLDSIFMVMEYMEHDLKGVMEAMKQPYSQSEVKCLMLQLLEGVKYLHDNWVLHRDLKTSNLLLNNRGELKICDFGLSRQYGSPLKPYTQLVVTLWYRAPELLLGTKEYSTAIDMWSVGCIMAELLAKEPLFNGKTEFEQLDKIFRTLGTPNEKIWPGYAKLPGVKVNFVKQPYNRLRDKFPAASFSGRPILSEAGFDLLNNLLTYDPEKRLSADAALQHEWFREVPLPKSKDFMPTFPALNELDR
Procedure, shortened: as §1

Row | Compound | thermal shift delta Tm [1] | thermal shift delta Tm [2] | thermal shift delta Tm [3] | thermal shift delta Tm [4] | thermal shift delta Tm [5] | thermal shift delta Tm [6] | thermal shift delta Tm [7] | thermal shift delta Tm [8] | thermal shift delta Tm [9] | thermal shift delta Tm [10]
1 | Cc1cc(CS(=O)(=O)c2ccccc2)cc(OCc2ccc(CN3CCC[C@@H]3CO)cc2)c1 | -0.41 °C | 0.16 °C | 0.65 °C | -0.25 °C | 0.41 °C | 0.6 °C | 0.23 °C | 0.57 °C | 0.83 °C | 0.44 °C
2 | COc1cc2ncnc(Nc3cccc(Cl)c3F)c2cc1OC(=O)N1CCN(C)C[C@H]1C | 1.31 °C | 0.53 °C | 0.43 °C | 0.01 °C | 0.33 °C | 0.9 °C | 0.48 °C | 3.07 °C | 1.2 °C | 0.24 °C
3 | CCn1c(=O)c(-c2cc[nH]n2)cc2c(C)nc(N)nc21 | 0.15 °C | 0.22 °C | 0.35 °C | 0.21 °C | 0.09 °C | 0.05 °C | 0.28 °C | 0.94 °C | 0.82 °C | 0.15 °C
4 | Cc1ncc(-c2ccnc(Nc3ccc(S(C)(=O)=O)cc3)n2)n1C(C)C | 4.52 °C | 0.65 °C | 0.19 °C | 3.93 °C | 0.85 °C | 0.58 °C | 1.7 °C | 1.83 °C | 2.87 °C | 4.97 °C
5 | O=c1c(O)c(-c2ccc(O)c(O)c2)oc2cc(O)cc(O)c12 [Quercetin] | 3.32 °C | 0.4 °C | 0.73 °C | 5.69 °C | 2.91 °C | 2.18 °C | 2.6 °C | 4.71 °C | 3.37 °C | 0.61 °C
6 | CC(C)CC(NC(=O)C(Cc1ccccc1)NC(=O)C(CCC(N)=O)NC(=O)C(Cc1ccc(O)cc1)NC(=O)C(C)NC(=O)CNC(=O)C(CCCCN)NC(=O)C(Cc1c[nH]c2ccccc12)NC(=O)C(NC(=O)C(Cc1c[nH]c2ccccc12)NC(=O)C(CCCCN)NC(=O)CNC(=O)C(CC(N)=O)NC(=O)C(CCC(=O)O)NC(=O)C(Cc1c[nH]c2ccccc12)NC(=O)C(NC(=O)C(Cc1c[nH]c2ccccc12)NC(=O)C(CO)NC(=O)CNC(=O)C1CCCN1C(=O)C(Cc1c[nH]c2ccccc12)NC(=O)C(CCC(N)=O)NC(=O)C(Cc1ccccc1)NC(=O)CNC(=O)C(N)Cc1c[nH]cn1)C(C)O)C(C)O)C(=O)NC(CCCCN)C(=O)NCC(=O)NCC(=O)NCC(=O)NCC(=O)NC(CO)C(=O)NC(CCCNC(=N)N)C(=O)NC(CCCNC(=N)N)C(=O)NC(CCCNC(=N)N)C(=O)NC(CCCNC(=N)N)C(=O)NC(CCCNC(=N)N)C(=O)NC(CCCNC(=N)N)C(=O)NC(CCCNC(=N)N)C(=O)NC(CCCNC(=N)N)C(=O)NC(CCCNC(=N)N)C(=O)O (centres undefined) | 0.69 °C | 0.13 °C | 0.6 °C | -3.52 °C | -3.62 °C | 0.05 °C | -1.39 °C | 0.3 °C | 4.04 °C | 0.4 °C
7 | COc1ccc(-c2ccc3c(N4CCOC[C@@H]4C)nc(N4CCOC[C@@H]4C)nc3n2)cc1CO | 0.67 °C | 0.38 °C | 0.33 °C | -0.12 °C | 0.09 °C | 0.41 °C | 0.18 °C | 0.4 °C | -0.21 °C | 0.57 °C
8 | O=C(NOCC(O)CO)c1cc(Br)c(F)c(F)c1Nc1ccc(I)cc1F (centres undefined) | -0.49 °C | -0.06 °C | 0.63 °C | 0.93 °C | 0.15 °C | 0.19 °C | 0.19 °C | 0.09 °C | 1.04 °C | 3.8 °C
9 | Cc1ncc(CCCN(C)C)cc1Nc1ncc2c(n1)-c1ccc(C(F)(F)F)cc1NC(=S)C2 | 1.25 °C | 0.09 °C | 0.4 °C | 3.03 °C | 0.91 °C | 0.13 °C | 0.62 °C | 0.02 °C | 0.51 °C | 0.47 °C
10 | Nc1nc(Nc2ccc(S(N)(=O)=O)cc2)nn1C(=O)c1c(F)cccc1F | 9.34 °C | 2.82 °C | -0.19 °C | 9.07 °C | 3.59 °C | 0.97 °C | 3.42 °C | 4.58 °C | 2.97 °C | 2.3 °C
11 | Cc1ccc2nc(NCCN)c3ncc(C)n3c2c1 | 1.07 °C | 0.24 °C | 0.59 °C | -0.09 °C | 0.55 °C | 0.62 °C | 0.58 °C | 0.91 °C | 0.69 °C | 1.54 °C
12 | O=C(O)c1ccc2c(c1)nc(Nc1cccc(Cl)c1)c1ccncc12 [Silmitasertib (CX-4945)] | 1.82 °C | 1.5 °C | 0.25 °C | 4.4 °C | 4.14 °C | 0.83 °C | 1.55 °C | 6.87 °C | 1.13 °C | 0.77 °C
13 | CC(C)(C)c1cc(/C=C(\C#N)C(N)=S)cc(C(C)(C)C)c1O [Tyrphostin AG 879] |  | 6.54 °C | 0.85 °C | 2.51 °C | 1 °C | 0.98 °C | 2.05 °C | 1.68 °C | 2.13 °C | 1.27 °C
14 | COc1cc2c(Oc3ccc(NC(=O)C4(C(=O)Nc5ccc(F)cc5)CC4)cc3F)ccnc2cc1OCCCN1CCOCC1 | 3.41 °C | 2.08 °C | 0.79 °C | 0.18 °C | 0.69 °C | 0.65 °C | 3.35 °C | 3.93 °C | 3.42 °C | 1.7 °C
15 | Cc1cc(Nc2ncc(Cl)c(Nc3ccccc3S(=O)(=O)C(C)C)n2)c(OC(C)C)cc1C1CCNCC1 [Ceritinib (LDK378)] | 0.68 °C | 0.09 °C | 0.7 °C | 2.72 °C | 0.52 °C | 0.56 °C | 0.58 °C | 0.66 °C | 1 °C | 0.26 °C
16 | C=C(C)[C@@H]1CC[C@]2(C)CC[C@]3(C)[C@H](CC[C@@H]4[C@@]5(C)CC[C@H](O)C(C)(C)[C@@H]5CC[C@]43C)[C@@H]12 [Lupeol] | 1.07 °C | 0.49 °C | 0.67 °C | 0.01 °C | 0.18 °C | 0.36 °C | 0.4 °C | 1.24 °C | 3.02 °C | 0.47 °C
17 | O=C(Nc1cnn2ccc(N3CCC[C@@H]3c3cc(F)ccc3F)nc12)N1CC[C@H](O)C1 [Larotrectinib (LOXO-101) sulfate] | 1.75 °C | 0.37 °C | 0.11 °C | -0.11 °C | 0.01 °C | 0.17 °C | 0.5 °C | 1.91 °C | 1.2 °C | 0.27 °C
18 | COC(=O)[C@]12CCC(C)(C)C[C@H]1[C@H]1C(=O)C=C3[C@@]4(C)C=C(C#N)C(=O)C(C)(C)[C@@H]4CC[C@@]3(C)[C@]1(C)CC2 [Bardoxolone Methyl] | 0.78 °C | -3.73 °C | -0.12 °C | -11.6 °C | -4.29 °C | -0.95 °C | -3.78 °C | -4.61 °C | -6.53 °C | -1.7 °C
19 | CNC(=O)c1ccccc1Nc1nc(Nc2ccc(N3CCOCC3)cc2OC)ncc1Cl | 1.17 °C | -0.15 °C | 0.35 °C | 4.35 °C | 0.45 °C | 0.26 °C | 2.21 °C | 2.54 °C | 1.62 °C | 0.51 °C
20 | COc1cc2ncnc(Nc3ccc(O)c(Br)c3)c2cc1OC | 1.02 °C | 0.71 °C | 0.44 °C | 4.5 °C | 2.33 °C | -0.05 °C | 2.28 °C | 4.51 °C | 2.11 °C | 0.46 °C
21 | CCc1cncnc1N1CCN(Cc2nc3ccc(C(F)(F)F)cc3[nH]2)CC1 | 0.59 °C | 0.3 °C | 0.39 °C | -0.06 °C | 0.33 °C | 0.04 °C | 0.36 °C | 0.25 °C | 0.52 °C | 0.52 °C
